Assay outcomes deposited in PubChem BioAssay by National Center for Advancing Translational Sciences (NCATS).
GPT2 inhibitor: GPT2 alanine aminotransferase inhibition; Q8TD30; Recombinant GPT2, coupled pyruvate oxidase/HRP Amplex Red fluorescence; Potency, µM (doses to about 57.7 µM), without a hit: at the highest dose activity change, negative = inhibition, hits mostly inhibitors; 0.25% of 100,000 active; AID 1671188; note: % is set by controls: 0 for no effect and ±100 for the full control effect; nearly all actives have a fitted effect of over 60% in size
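Recombinant GPT2 (10ng/uL) with 250uM a-KG and 2mM L-alanine, 30 min at room temperature, in HEPES pH 7.5 buffer. Pyruvate detected by pyruvate oxidase/HRP/Amplex Red fluorescence after 30 min in the dark; AOA (50uM) as positive control.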
HEK cytotox: cytotoxic compounds in HEK 293 cells. HEK 293 viability, ATP luminescence (CellTiter-Glo), 48-72 h. Potency, µM (titrated, usually from 115 µM), inactives show top-dose activity change, negative = cytotoxicity, usual class: inhibitors. 6.6% of 94,000 active; note: % is set by controls: 0 for no effect and ±100 for the full control effect; nearly all actives have a fitted effect of over 60% in size
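Cells seeded first (HEK 293, 250 cells/well), then compound added by pintool. Incubation ran 48 or 72 hr at 37 degree Celsius. CellTiter-Glo was added and luminescence imaged after 10 min at room temperature.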
3T3 cytotox: cytotoxic compounds in NIH 3T3 cells; NIH 3T3 viability, CellTiter-Glo ATP luminescence, 48-72 h; Potency, µM (highest dose often 96.7 µM), for the others: top-dose activity change, negative = cytotoxicity, most hits filed as inhibitors; 4.3% of 94,000 active; note: % is set by controls: 0 for no effect and ±100 for the full control effect; nearly all actives have a fitted effect of over 55% in size
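Mouse fibroblast NIH 3T3 cells, 400 per well, received compound via pintool and were incubated for 48 or 72 hr prior to CellTiter-Glo ATP luminescence measurement.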
NPR1 antag: human Npr1 receptor antagonism | P16066 | HEK293 hNpr1 GloSensor cGMP, ANP-stimulated luminescence | Potency, µM (top dose mostly 46.3 µM), without a hit: at the top dose activity change, negative = inhibition, usual class: inhibitors | 1.6% of 76,000 active | AID 1347048; calls by dose curve; note: % is set by controls: 0 for no effect and ±100 for the full control effect; nearly all actives have a fitted effect of over 60% in size
Target sequence (P16066 whole entry, looked up): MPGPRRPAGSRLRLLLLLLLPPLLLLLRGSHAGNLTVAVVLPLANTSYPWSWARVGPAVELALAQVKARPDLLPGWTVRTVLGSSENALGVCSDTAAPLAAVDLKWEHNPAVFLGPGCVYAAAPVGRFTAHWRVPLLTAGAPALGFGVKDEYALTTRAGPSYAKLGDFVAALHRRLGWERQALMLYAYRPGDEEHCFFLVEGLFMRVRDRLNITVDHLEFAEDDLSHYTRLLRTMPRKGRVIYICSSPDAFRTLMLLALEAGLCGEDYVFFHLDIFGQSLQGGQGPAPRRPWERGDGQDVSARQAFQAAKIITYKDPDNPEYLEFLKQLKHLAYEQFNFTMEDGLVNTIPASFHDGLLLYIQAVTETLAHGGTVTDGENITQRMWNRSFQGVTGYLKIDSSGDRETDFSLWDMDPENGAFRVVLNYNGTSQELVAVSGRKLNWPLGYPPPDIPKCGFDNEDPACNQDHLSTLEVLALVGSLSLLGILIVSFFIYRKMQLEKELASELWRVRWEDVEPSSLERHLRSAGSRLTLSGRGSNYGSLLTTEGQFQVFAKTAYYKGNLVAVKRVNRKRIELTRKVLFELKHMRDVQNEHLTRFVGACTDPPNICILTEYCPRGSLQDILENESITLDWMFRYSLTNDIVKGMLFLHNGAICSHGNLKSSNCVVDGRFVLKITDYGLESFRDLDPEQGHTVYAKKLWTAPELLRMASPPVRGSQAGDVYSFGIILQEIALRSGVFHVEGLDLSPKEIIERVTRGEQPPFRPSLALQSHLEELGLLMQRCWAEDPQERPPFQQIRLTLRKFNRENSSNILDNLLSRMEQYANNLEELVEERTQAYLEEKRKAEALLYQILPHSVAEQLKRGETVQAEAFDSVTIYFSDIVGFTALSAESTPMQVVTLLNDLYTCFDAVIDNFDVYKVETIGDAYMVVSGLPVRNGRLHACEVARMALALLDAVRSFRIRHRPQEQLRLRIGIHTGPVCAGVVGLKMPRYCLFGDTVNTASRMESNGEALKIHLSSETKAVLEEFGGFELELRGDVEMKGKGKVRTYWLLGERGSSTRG
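HEK293 cells stably expressing human Npr1 and cGMP GloSensor pGS-40F, loaded 2 h with 2% GloSensor reagent, given compound 30 min at room temperature. Luminescence read before and 20 min after 0.1 nM hNppA.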
FLuc inh: Photinus pyralis luciferase inhibition | P08659 | purified P. pyralis luciferase, luminescence, biochemical | Potency, µM (highest dose often 115 µM), usual class: inhibitors | 2.5% of 76,000 active; note: % is set by controls: 0 for no effect and ±100 for the full control effect; nearly all actives have a fitted effect of over 65% in size
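Purified 10nM P. pyralis luciferase with 10uM D-luciferin and 10uM ATP in 50mM Tris acetate pH 7.5, 10mM Mg acetate, 0.01% Tween-20, 0.05% BSA. qHTS titration; luminescence read by CCD imager.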
Npr1 antag conf: hNpr1 antagonism, confirmation assay | shares compounds with NPR1 antag | HEK293 hNpr1 cGMP GloSensor luminescence, ANP-stimulated | Potency, µM (series often up to 57.6 µM), without a hit: top-dose activity change, negative = inhibition, actives largely listed as inhibitors | 76% of 1,400 active | AID 1347044; calls by dose curve; note: nearly all actives have a fitted effect of over 70% in size
NPR2 antag: selectivity test of Npr1 antagonists against human Npr2 | shares compounds with NPR1 antag | Potency, µM (doses to about 57.6 µM), for inactives: top-dose activity change, negative = inhibition, most hits filed as inhibitors | 67% of 1,400 active | HEK293 hNpr2 GloSensor cGMP luminescence, CNP-stimulated; calls by dose curve; note: nearly all actives have a fitted effect of over 70% in size
FLuc inh counter: counter-screen for Npr1 antagonists: firefly luciferase inhibitors; shares compounds with NPR1 antag; purified FLuc enzyme, luminescence, Km substrate; Potency, µM (highest dose often 57.6 µM), for the others: top-dose activity change, negative = inhibition, most hits filed as inhibitors; 0.7% of 1,400 active; note: 0% is about no effect
GloSensor ctrl: control cell line activity, Npr1 antagonist counter-screen. shares compounds with NPR1 antag. HEK293 GloSensor cGMP, SNP-stimulated, luminescence. Potency, µM (top dose mostly 57.6 µM), inactives show top-dose activity change, negative = inhibition, actives largely listed as inhibitors. 69% of 1,400 active; calls by dose curve; note: % is set by controls: 0 for no effect and ±100 for the full control effect; nearly all actives have a fitted effect of over 70% in size
Numbers without * were called inactive; i = inactive; u = inconclusive; x = no result given; [ ] = dose if it differs, or a comment. The list is not random: actives were taken first. Their share in the collection is about 10%. Unless noted, calls come from the whole dose curve; as a rule, active = well fitted curve in the direction sought with a large enough effect; inconclusive = small, poorly fitted or top-dose-only effect, or another doubt; inactive = no such curve, though single readings can be large; an effect the other way counts as inactive or inconclusive. Potency is the fitted concentration of half-maximal effect.

SMILES	GPT2 inhibitor	HEK cytotox	3T3 cytotox	NPR1 antag	FLuc inh	Npr1 antag conf	NPR2 antag	FLuc inh counter	GloSensor ctrl
O=C(NCCCn1ccnc1)c1nc(-c2ccccc2)cc2[nH]ccc12	2%[88.5 µM]	u	u	u	i	u	u	3%[86.2 µM]	-19%[86.2 µM]
O=C(c1cccc(F)c1)N1CC(Oc2ccc(-c3noc(C4CCOCC4)n3)cc2)C1	2%	u	u	6.3µM*	i	4.3µM*	5.4µM*	-6%	3.4µM*
O=C(c1cccc(Br)c1)N1CCN(c2cc(-c3cccs3)[nH]n2)CC1	i	u	u	-30%	i	u	u	-2%	-11%
Cn1c2c(c3cc(F)ccc31)CN(C(=O)Nc1ccc(Cl)cc1Cl)CC2	i	u	u	-13%	i	x	x	x	x
OC[C@@H]1O[C@H](CN(Cc2cccc(Cl)c2)Cc2cccc(Cl)c2)[C@H](N2CCN(c3ccccn3)CC2)[C@@H]1O	-17%	u	u	4%	i	x	x	x	x
O=C(NCc1ccccc1F)c1cn2cc(-c3ccc(F)cc3)sc2n1	1%[88.5 µM]	-9%[172 µM]	-17%[138 µM]	x	x	x	x	x	x
COc1cccc(-c2noc(CC3CCN(C(=O)c4ccccc4)CC3)n2)c1	i	40µM*	u	7.9µM*	i	9.7µM*	11µM*	-6%	9.7µM*
OCC1CCCN(c2ccc(-c3nc(-c4cccc(C(F)(F)F)c4)no3)cn2)C1 (centres undefined)	-10%	-29%	u	14µM*	i	14µM*	17µM*	u	17µM*
Cc1cccc(CN2CCCn3nc(C)c(-c4ccccc4-c4ccccc4)c32)n1	i	u	13µM*	16µM*	i	11µM*	28µM*	-2%[86.2 µM]	7.9µM*
CC(C)c1ccc(CNC(=O)c2ccc(CN3C(=O)NC4(CCOCC4)C3=O)cc2)cc1	i	u	u	7.1µM*	i	19µM*	19µM*	-2%	15µM*
O=C(CCn1cc(Cl)cn1)N1CCOC(c2ccc(Cl)cc2)C1 (centres undefined)	-26%	79µM*	-6%	u	i	u	u	4%	0%
COc1ccc(-c2cc(C[C@@H]3CC[C@H](O)[C@@H](CNC4CCN(C)CC4)O3)no2)cc1	-10%[88.5 µM]	u	u	-25%[70.6 µM]	u	x	x	x	x
COc1ccc(OC)c(CN2CCCn3nc(C)c(-c4ccccc4C(C)C)c32)c1	i	63µM*	35µM*	-27%[70.6 µM]	i	40µM*	40µM*	2%[86.2 µM]	u
Cc1ccc(-n2ncc3c2CCCC3NC(=O)c2cc(C(C)C)no2)cc1C (centres undefined)	-17%	u	u	14µM*	i	17µM*	17µM*	-7%	12µM*
COc1ccc(F)cc1-c1cccc(C(=O)NCCN[S+](C)(=O)[O-])c1	i	-12%	-29%	x	x	x	x	x	x
O=C(CCC(F)(F)F)N1CCC(CCC(=O)N2CCC(Cc3ccccc3)CC2)CC1	u	u	u	u	i	x	x	x	x
